# Screening results deposited in PubChem by National Center for Advancing Translational Sciences (NCATS).
# DT40 TDP1 CPT – qHTS for Inhibitors of human tyrosyl-DNA phosphodiesterase 1 (TDP1): qHTS in cells in presence of CPT. Potency, µM (series often up to 46.2 µM), inactives show at the top dose activity change, negative = growth inhibition, actives largely listed as inhibitors. 12% of 420,000 active. chicken DT40 Tdp1-/-;hTDP1 cells + 20 nM CPT, ATP luminescence, 48 h; also: nearly all actives have a fitted effect of over 55% in size
#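 Chicken DT40 Tdp1-/- cells stably complemented with human TDP1 were seeded at 400 cells/well in medium containing 20 nM camptothecin, exposed to pin-transferred compounds, and grown at 37 °C for at least 48 hr. Viability was read as ATP luminescence.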
# KB-V1 cytotox – qHTS assay for MDR1-selective chemotherapeutics: Primary screen using the drug-selected MDR subline cells KB-V1. KB-V1 MDR cells viability, CellTiter-Glo, 72 h. Potency, µM (titrated, usually from 46.1 µM), actives largely listed as cytotoxic. 3.4% of 400,000 active; also: nearly all actives have a fitted effect of over 60% in size
#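 Compound-treated KB-V1 multidrug-resistant cells, 72 h, 37 degrees C; viability by CellTiter-Glo. Fitted qHTS curves give the values.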
# TDP1 cell noCPT – qHTS for Inhibitors of human tyrosyl-DNA phosphodiesterase 1 (TDP1): qHTS in cells in absence of CPT; DT40 Tdp1-/- hTDP1 cells, no CPT, ATP luminescence, 48 h; Potency, µM (top dose mostly 46.2 µM), without a hit: top-dose activity change, negative = growth inhibition, most hits filed as inhibitors; 15% of 420,000 active; also: nearly all actives have a fitted effect of over 55% in size
#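 Growth of hTDP1-complemented DT40 Tdp1-knockout cells is measured by ATP luminescence after at least 48 hr compound exposure at 37 °C, with DMSO substituting for the 20 nM CPT used in the parallel screen.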
# HT1080 IDH1KD tx – qHTS for induction of synthetic lethality in tumor cells producing 2HG: qHTS for the HT-1080-IDH1KD cell line; AID 686971, 2013; 2% of 360,000 active; Potency, µM (highest dose often 46.1 µM), for inactives: at the highest dose activity, negative = toxicity, most hits filed as cytotoxic; HT-1080 IDH1 knockdown viability, ATP luminescence, 48 h;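 also: 0% = DMSO wells and -100% = cell-free medium wells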
#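 CellTiter-Glo luminescence after 48 h compound exposure at 37 degrees C of IDH1-knockdown HT-1080 cells in 5% FBS RPMI. %Activity scaled between DMSO wells and cell-free media wells, with curves fitted and assigned curve classes.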
# KB-3-1 tox – qHTS assay for MDR1-selective chemotherapeutics: Primary screen using the parental adenocarcinoma cell KB-3-1 | KB-3-1 viability, CellTiter-Glo ATP luminescence, 72 h | Potency, µM (highest dose often 46.1 µM), actives largely listed as cytotoxic | 1.4% of 400,000 active | AID 1347075, 2019; also: nearly all actives have a fitted effect of over 60% in size
#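 KB-3-1 cells, DMEM (no phenol red) + 10% FBS; compound by pin transfer, 72 h, 37 °C. Readout: CellTiter-Glo luminescence after 10 min. Data normalized, curve-fitted.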
# HT1080-NT tox – qHTS for induction of synthetic lethality in tumor cells producing 2HG: qHTS for the HT-1080-NT fibrosarcoma cell line; HT-1080-NT fibrosarcoma viability, CellTiter-Glo ATP luminescence, 48 h; Potency, µM (series often up to 46.1 µM), without a hit: at the highest dose activity, negative = less viability, usual class: cytotoxic; AID 686970, 2013; 1.6% of 360,000 active;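 also: NT is the 2HG producing partner of a matched IDH1 knockdown line; 0% = DMSO-treated cells and -100% = media-only wells without cells; nearly all actives have a fitted effect of over 55% in size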
#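 750 cells/well, RPMI + 5% FBS; 2 h settle, compound pin-transfer, 48 h at 37 degrees C. CellTiter-Glo 10 min RT, luminescence. Normalized to DMSO and media-only wells.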
# Active calls of the source: *; i = inactive; ? = inconclusive; . = no result shown; ! = repeats disagree; [ ] = remark or other dose. Rows were chosen to be rich in hits. Some 19% of all compounds tested hit in one or more screens of this group. Calls follow the shape of the dose curve; as a rule, active = well fitted curve in the direction sought with a large enough effect; inconclusive = small, poorly fitted or top-dose-only effect, or another doubt; inactive = no such curve, though single readings can be large; an effect the other way counts as inactive or inconclusive. Unless noted, % is scaled to controls: 0 for no effect and ±100 for the full control effect; potency is read from the fitted curve at half-maximal effect.
SMILES,DT40 TDP1 CPT,KB-V1 cytotox,TDP1 cell noCPT,HT1080 IDH1KD tx,KB-3-1 tox,HT1080-NT tox
O=C(Nc1ccc(O)c(-c2nc3ccccc3s2)c1)c1cc(=O)c2ccccc2o1,9.2µM*,i,8.2µM*,4%,?,3%
Cc1ccc(CNC(=O)c2c3c(nc4ccccc24)C(=O)N(C2CCCCC2)C3)cc1,?,i,16µM*,.,i,.
COc1ccc(N2CCN(C(=S)Nc3ccc(F)cc3)CC2)cc1,1%,i,0%,-1%,i,-5%
COc1cc(-c2cc(C)c3cccc(OC)c3n2)cc2c1OCCN(C(=O)CCn1nc(C)cc1C)C2,-15%[9.04 µM],.,18µM*,.,.,.
CCOc1ccccc1CNC(=O)c1ccc(CS(=O)Cc2cccc(Cl)c2)o1 (stereo not drawn),?,.,21µM*,.,.,.
CC(C)(C)OC(=O)NCCCCCNC(=O)c1ncn(Cc2ccccc2)c1C(=O)NCCCCCNC(=O)OC(C)(C)C,?,i,16µM*,-8%,i,-6%
CCCCC(=O)OCc1cc(=O)n2nc(C3CCCCC3)sc2n1,-10%,i,-4%,.,i,.
COc1ccc(Cl)cc1NC(=O)Cn1nnc(C(=O)NCc2cccs2)c1N,4.6µM*,?,1.2µM*,.,7.3µM*,.
O=C(Nc1ccc(S(=O)(=O)N2CCCCCC2)cc1)c1cc(=O)c2ccccc2o1,?,i,?,.,i,.
CCC(C)(C)n1nnnc1C(c1ccc(C)cc1)N1CCC(C)CC1 (stereo not drawn),13µM*,?,?,-22%,i,-27%
Cc1ccc2nc(Cl)c3cc(C(=O)N4CCCC(C)C4)sc3c2c1 (stereo not drawn),?,i,?,.,i,.
CC(C)(C)OC(=O)NCCCCCc1nnc(SCc2c(F)cccc2Cl)o1,-24%,i,21µM*,-12%,i,-10%
CCS(=O)(=O)NCc1c(C)ncc2c1CCN(C(=O)c1ccc(F)cc1)C2,26%[9.04 µM],.,-14%,.,.,.
C#CCOCCOCCOCCNc1nc(N2CCN(C(=O)[C@H](CCC(=O)O)n3cc(C(N)Cc4ccc(O)cc4)nn3)CC2)nc(N2CCN(C(=O)[C@H](CCC(=O)O)n3cc(C(N)Cc4ccc(O)cc4)nn3)CC2)n1 (stereo partly drawn),-12%,i,-13%,-1%,i,17%
Cc1ccccc1OCCn1cc(C=O)c2ccccc21,?,16µM*,-37%,?,?,-29%
C=C1C(=O)O[C@@H]2[C@H]3O[C@]3(C)CCC=C(C)CC[C@@H]12,3µM*,.,2.1µM*,.,.,.
COc1ccc(C2=CSC3=NCCN23)cc1OC,5%,i,?,-12%,i,0%
C[N+]1(C)CCc2cc3c(cc2[C@@H]1[C@@H]1C(=O)Oc2c1ccc1c2OCO1)OCO3,2%,.,-13%,.,.,.
c1ccc(-c2cccc(N3CCCC4(CCNCC4)C3)c2)cc1,12µM*,.,21µM*,.,.,.
Cn1c(=O)c2c(-c3ccccc3)n(-c3cc(C(=O)O)ccc3O)cc2n(C)c1=O,-15%,i,5%,14%,i,28%
CC(=O)Nc1ccc(Nc2ccccc2)cc1,?,i,1%,17%,i,8%
COc1ccc(-c2nc3n(n2)C(c2ccc(OC)c(OC)c2)C(C(=O)Nc2cccnc2)=C(C)N3)cc1 (stereo not drawn),-12%,.,-4%,.,.,.
Cc1c(Br)cnc2ccccc12,11%,i,5%,.,i,.
COC(=O)c1ccc(-n2nnnc2SCC(=O)Nc2ccccc2C(=O)OC)cc1,?,i,?,-2%,i,-1%
COC(=O)CCc1sc(NC2CCCCC2)nc1-c1ccc(OC)cc1,21µM*,i,18µM*,-3%,i,-10%
